Experimental findings from PubChem BioAssay AID1508600 (Functional Genomics Laboratory (NCATS/FGL), 2020) are described below.

In all, about 53,000 sequences went through this assay and about 3,700 (7%) were called active.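 Rule for the calls: active = gene knockdowns whose robust z-score for IL-1 alpha signal is at least 2 or at most -2, so actives lie on both sides; inactive = the rest.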 The full list was thinned out, with actives kept by preference.

The nature of this experiment: Components of the Cytosolic LPS Sensing Pathway: Gene Identification via Genome-wide siRNA Screen.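 Note: robust z of the log signal after scaling to non-targeting control siRNA wells of the plate.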 The following applies: RAW264.7 macrophages, IL-1a HTRF, actives lie on both sides, screened at 100 nM (by protocol), cells primed 5 h with Pam3CSK4 first. In outline:
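Knockdown: 100 nM siRNA, 48h, RAW264.7. Stimulation: Pam3CSK4 5 h, then LipidA via TransIT-TKO 24 h. Output: supernatant IL-1a HTRF, negative-control-normalized, log robust z-score; viability by CellTiter-Glo.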
For GGCAGAUUCAGACCUUCGATT against Sult1c2, the z-score was -0.753 (inactive). Take “GGAACAAGCAAGUCAAACATT against Olfr770”: the z-score was 2.24 (active). The value for GGAUGACUGUAUCUGUACUTT against Ttc3 was 0.0197 (inactive); that for GGACUUUACAGACACUUUUTT against Kdm1b was -1.57 (inactive).

For CGCAGUCCUUGACAUUAAATT against Rab3a, the z-score is 0.0328 (inactive). In the case of GUAGUUGUUCUGAGAAAUCTT against Krtap19-2, the z-score is -0.49 (inactive). Next, GGUAACCUAGUGUAAGUUUTT against Atg2b: -0.0782 (inactive). The value for CCAGAAAAAAGAUUGUACATT against Hesx1 was -0.43 (inactive); that for GGACAAAUGAACAUGCUGATT against Edn2 was -2.26 (active); that for GGUCUGUGACGAGAAGCUATT against Rab4a was -1.43 (inactive). Next, GGAUAUGUCAGCAUAUGUGTT against Yeats4: -0.583 (inactive). As to GGACUUGAAAUUAGCAAAATT against Arhgef3, the z-score is -0.0218 (inactive). Next, GGCCAGAGACUGCCUGAUUTT against Acaa1b: 0.225 (inactive); GGCUUGACCUGCGUCUUCATT against 1700001P01Rik: 0.736 (inactive).

As to “GGGUAGCUUUAAAUAAAGGTT against Olfr801”, the z-score is 2.47 (active). The value for GGUAUUUUUGCAUUUGUCCTT against Pip4p2 was 1.32 (inactive); that for GAAAAGAGGAUUCCUUGCATT against Olfr1128 was 0.726 (inactive). Next, GGCAACCAGAUAUUUGUUATT against Myef2: 0.549 (inactive); CGCUCUGUUAAUGCAGGAUTT against Papss1: 3.22 (active). Consider GGUUUAGGUUUCAUAAUCCTT against Ostc, for which the z-score was -0.338 (inactive).

As for GGCAUGACAUGUAGAUGGCTT against Aldh3b3, the z-score was 2.17 (active). The value for GCGUGUUCGCUUCUUGCUATT against Trub2 was -0.614 (inactive). The value for GGAAAUCAACAGCUCACAUTT against B3gnt9 was -0.327 (inactive). In the case of CGACUACAAUGGGCUCAAGTT against Kifc3, the z-score is -2.1 (active). Next, UUCUACUGGGCUUAACCAGTT against Olfr1032: 1.86 (inactive); GGGAAGAUUGAUUUUAUCGTT against Abcb11: 2.31 (active); GGGAAAAAUGGACUAGCAUTT against Ahctf1: 0.888 (inactive). The value for CCGCUCACUUCUUGAAUAUTT against Rnf125 was 0.388 (inactive).

On to GGUGUGUUUUCAUGUUUUUTT against Rel, for which the z-score is 0.388 (inactive). Next, CGCUUUAUUAGAUGGGCUATT against Dlx5: -2.27 (active). Turning to GGAGGCUGCAAUAGAGGAGTT against Defa20, the z-score is 1.23 (inactive). Next, GCUAGUCAGAAGAAGUACUTT against Actrt2: -0.402 (inactive); GCAAGAUCCAGCCCUAUCATT against Usp17lc: -0.439 (inactive). Next, GGUCUUCUUUGAUGUGAGGTT against Ppic: -0.832 (inactive); GCUUCCUCUUAUCAUAUAATT against Rgs13: -0.119 (inactive); GCCACUGGUUCCAAUCGUCTT against Ncs1: -0.354 (inactive). The value for GGAAUCCUGGAUUGAGGAATT against Rhod was 0.394 (inactive); that for GCAAAUAAGAUUGCGUCUGTT against Cpa2 was 2.89 (active).

As for GGGAAAGUUUUGUUCUGUATT against Ezr, the z-score was 0.31 (inactive). Next, GGGAAGAGCAUGUUUGCUGTT against Surf4: 0.982 (inactive). For the sequence GCUCCUAGUGUUUUUGUGGTT against Rplp0, the z-score is -2.91 (active). In the case of GGAGAAUUGUUUUUACCAGTT against Bbox1, the z-score is 0.13 (inactive). The value for CCACCUUGUUGAGUGGCACTT against Smarcd3 was -0.177 (inactive); that for GCCCAGGUCUAAUGUCUAATT against Tac4 was 0.234 (inactive); that for CCUGAACAUGAGUUAAAAGTT against Lmo4 was 0.156 (inactive). The value for GGCAGAAAGCAGAAACAGUTT against Mok was -0.901 (inactive); that for GGACUUCUCUGUGAAGAUGTT against Ctsf was -0.129 (inactive).

Consider GGAGCUACGAAGAGGAUCUTT against Wdr45b, for which the z-score was -2.69 (active).

Regarding GCUCGAGAUCGAAACAUACTT against Tmed5, the z-score was -1.13 (inactive). The value for AAACUUGGCGUAUCAGGAATT against Gm3696 was -1.45 (inactive); that for GGAACCCAUCUCUCAAGCATT against Atp5g1 was 0.563 (inactive); that for GGAAAAGCAGACUUGCACCTT against Npm2 was 0.228 (inactive). The value for CCCACUUCCGAUCCAAAGATT against Zfp593 was 0.936 (inactive); that for GGAGCUGACAGAGAGAUUCTT against Ankrd40 was -2.77 (active). The value for CCAACUCGUGAUUCUAGACTT against Tmed10 was 1.27 (inactive); that for GGAAGGUUUGUUGUUUUGUTT against Apon was -1.58 (inactive); that for GGAAGAGAUGAAGAAAAUGTT against Cetn1 was -1.01 (inactive). For GGAAUAGUAACUCUUUCUCTT against Ehbp1l1, the z-score was -0.0157 (inactive). The value for GGUGUUGAGUGCACUACUGTT against Nckap5l was -2.2 (active); that for CCAGUUCGAUGUGGUAAUATT against St3gal5 was 1.11 (inactive).

As to GCCACUCACUAUGCUACUCTT against Pnpla2, the z-score was -2.62 (active). Next, GGGACUGGAAUUGACAUCCTT against Trpm4: -1.38 (inactive); GCCGCUACUCUCCUCAAAATT against Card19: -0.329 (inactive). With CGACAUAGCUUCUGUACUGTT against Spaca9, the z-score is -1.42 (inactive). Next, “CCUAAGCUUAGAUCAACAUTT against Dhx36”: -0.735 (inactive).

For the sequence CCAGAAGAGUACUGUUUUATT against Tpm4, the z-score is 2.17 (active).

Regarding GCACGAUCUUCCAAACCCUTT against Dhh, the z-score was -1.25 (inactive).

As to GGAGUAUGUCCAUUGUCACTT against Vmn1r230, the z-score is -2.54 (active). On to GGCUAAAGCGAAAAAAAAGTT against Msl3, for which the z-score is -0.114 (inactive). Next, UUUGCAUGUACAGAAUGCUTT against Olfr312: 1.54 (inactive); GGUAAAAACCCAGAGAUGATT against Rem2: 0.616 (inactive). Next, GGUCCAAGAAGACAAUGCUTT against Cga: -0.102 (inactive).

For the sequence GGUUCUCUAACAGAACUUUTT against Zc3h6, the z-score was 0.768 (inactive). Next, GGUUUUUGUGGCUGAUCUUTT against Zfp711: -0.545 (inactive); GGGUUUAGAGACCCUGAGATT against Klc2: -2.09 (active). The value for GGAGGCUGAGUAUUGGCUUTT against Pi4k2b was -1.06 (inactive); that for GCAACUGAGGCUUUCUUUGTT against Copg1 was -1.53 (inactive).

For the sequence CCCACUGGUUUGUUUAAACTT against Hbegf, the z-score is 0.555 (inactive). Regarding GGUUCUGAACACAUUUCCATT against Cyp2d13, the z-score is -1.07 (inactive). Next, GGGUUAGGAUACCUCGACUTT against Arnt2: -2.5 (active). Regarding GGCUGUAAGGGAACAGCUATT against Irf2bp1, the z-score was -0.615 (inactive). Next, GCCAUACACAGUGGCAUAATT against Zfp811: 0.395 (inactive); GGUCUUCUUAGCUUUUUUUTT against Plppr1: -0.713 (inactive); GCAGAGAGAUACAUUAAAGTT against Adam10: 1.16 (inactive).

Turning to GAAAGUUUACGGGAAAUCUTT against Klf13, the z-score was 2.04 (active). The value for GGACCAAGGAGCAUUGAAATT against Fkbp7 was 1.06 (inactive). In the case of CCUCUUAAAACAAUACCAATT against Olr1, the z-score was 1.37 (inactive).

On to GGCUAACCAGAGGAAAAACTT against Rph3a, for which the z-score is -2.19 (active).

As for CCACAUGCCUGAGAGAUUCTT against Spp2, the z-score was 1.28 (inactive).

In the case of GCACUUGCUUCAAGUAAUATT against Ankrd52, the z-score is -0.0516 (inactive). Next, GGCUUGGUGUUUUGAUUAGTT against Rogdi: 1.6 (inactive); “GCCUCUCAACAUGAAUUAATT against Gm9918”: 0.524 (inactive). Next, GGAGUCCUAGAACACACAGTT against Snap29: -1.79 (inactive). The value for GGAAUUCUCUCAGCAGAAGTT against 1110038F14Rik was -2.17 (active).

As for GGUGAUGGGCAAGGUGUUCTT against Syvn1, the z-score was 0.25 (inactive). Take GGGAUCUUUUACUCAUACUTT against Olfr862: the z-score is -1.95 (inactive). The value for GCGUAUACCAUGCAGAUAUTT against Sigmar1 was 1.05 (inactive).

GGAAUUAUUCAGCAAGACUTT against Cdrt4: the z-score is -0.636 (inactive). The value for GGAAGUCGGGCAAAUACAATT against Tacstd2 was 5.77 (active); that for GCAAUGCUCUAAUCCACUCTT against Npas4 was 0.654 (inactive). The value for GGAACAGCUGUGAUUAACGTT against Prdx4 was 0.343 (inactive). The value for GGCAGUCUUAUAAUUCAUCTT against Zfp944 was -1.08 (inactive).

For the sequence GGAGCAGAUAAUGUACAUATT against Cep112, the z-score is 2.32 (active). The value for CGCAUGCCUGUAAAAUAAATT against 2310057M21Rik was -1.37 (inactive); that for GGCUAUAGGUUUCUGGGAATT against Fzd6 was 4.94 (active); that for GGAGCUGAGGAAUUGAUCCTT against Pudp was -1.97 (inactive). GGGACAAUUGGAAAGGCGATT against Wdr55: the z-score is 0.507 (inactive). Consider GGUACAGGAAACUCAAAUATT against Lrrc4, for which the z-score is 0.318 (inactive).
